Screening data from PubChem.
Shown are actives, neighbours in structure and some others; about 2.9% of the full set was active somewhere.
DRD3 agonist – agonists of human D3 dopamine receptor. 410,000 tested, 0.58% active. max activation, %. D3R DiscoveRx beta-arrestin cells, luminescence, 90 min. P35462; in the data active means max activation above about 30%; further: 0% is about no effect
Target sequence (P35462 whole entry, looked up): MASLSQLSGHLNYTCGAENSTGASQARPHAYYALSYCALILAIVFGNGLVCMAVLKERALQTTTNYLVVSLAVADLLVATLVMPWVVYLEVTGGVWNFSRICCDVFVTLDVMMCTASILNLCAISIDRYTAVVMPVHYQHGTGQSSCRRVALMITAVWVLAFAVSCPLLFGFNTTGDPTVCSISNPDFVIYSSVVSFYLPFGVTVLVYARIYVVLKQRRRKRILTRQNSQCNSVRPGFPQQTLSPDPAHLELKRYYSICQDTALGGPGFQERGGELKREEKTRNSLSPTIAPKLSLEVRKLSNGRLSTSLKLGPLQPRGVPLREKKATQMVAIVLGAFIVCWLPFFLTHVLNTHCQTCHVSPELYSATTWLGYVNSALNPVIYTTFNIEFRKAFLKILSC
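Cells at 1500/well, incubated overnight, then treated with pinned compounds (dopamine as control) for 90 min at 37 degrees C. DiscoveRx reagent added for 30 - 60 minutes at room temperature; luminescence read.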
DRD3 antagonist – antagonists of human D3 dopamine receptor. P35462. D3R cells, DiscoveRx beta-arrestin luminescence, antagonist mode; hits give low values. max response, negative = inhibition, %. 360,000 tested, 2.5% active. AID 652054; in the data active means max response below about -50%; inconclusive means no clear call, values can overlap the other calls; further: on the % scale 0 is the no-effect control and ±100 the full control effect
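Cells expressing the human receptor were seeded at 1500 cells/well, incubated overnight at 37 degrees C in 5% CO2, then exposed to library compounds with dopamine controls for 90 minutes at 37 degrees C before luminescent detection.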
a7 integrin act – activates integrin-mediated alleviation for muscular dystrophy | alpha7betagal myoblasts, beta-gal FDG fluorescence, 48 h | Potency, µM (doses to about 38.3 µM), without a hit: at the top dose activation, actives largely listed as activators | 350,000 tested, 0.064% active | AID 624291; active means well fitted activation curve with a large enough effect; inconclusive means small, poorly fitted or top-dose-only effect; inactive means no such curve, though single readings can be large or run the other way;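 further: potency means the concentration at half of the fitted maximal effect; 100% = response of the positive control SU9516; nearly all actives have a fitted effect of over 60% in size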
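alpha7betagal+/- myoblasts (passage 13, 250/well) treated 48 h at 37C with compounds at 1:260 dilution of DMSO stock. Lysed, then beta-galactosidase activity read as FDG fluorescence (ex 480/em 540) after 30 min, with pre-read for autofluorescence.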
The depositor's hits bear a star; ? = inconclusive; nt = no result given.

SMILES | DRD3 agonist | DRD3 antagonist | a7 integrin act
COC(=O)c1ccc(CSc2nc3c(cnn3-c3ccc(C)cc3)c(=O)[nH]2)o1 | 35* | 20 | -13%
CCCCC(=O)NC(c1ccc(N(CC)CC)cc1)c1ccc2cccnc2c1O (stereo not given) | 32* | -4 | 4%
Cc1c(Br)cccc1NC(=O)C1(C)CCN1Cc1ccc(OC(C)C)cc1 (stereo not given) | 11 | 6 | nt
Cc1nc(N)nc(N/N=C/c2c(F)cccc2Cl)n1 | -18 | -17 | 8%
CC(=O)c1cccc([N+](=O)[O-])c1 | 2 | -3 | nt
COCCCn1c(C(=O)NCCC2=CCCCC2)cc2c(=O)n3ccccc3nc21 | 2 | 9 | 24%
CCSc1cc(C2C(C#N)=C(N)OC(C)=C2C(=O)OC)c(C)o1 (stereo not given) | -1 | -67* | -28%
CN(C)CCNC(=O)Cn1ccc2cc(S(=O)(=O)N3CCCCCC3)ccc21 | -16 | -55* | ?
Cc1cc2oc(=O)cc(CN3CCN(c4ccccc4)CC3)c2cc1Cl | 5 | 14 | nt
Brc1ccccc1OCCNCc1ccccc1 | 4 | -71* | -17%
CCN(CC)CCN(Cc1cc2cc(C)c(C)cc2[nH]c1=O)C(=S)NCc1ccco1 | -27 | -72* | -64%
CCOC(=O)c1c(C)c(C(=O)NCc2cccs2)c(C)n1C | 8 | 17 | 14%
CC(Sc1ccccc1)C(=O)Nc1ccc(N2CCOCC2)cc1 (stereo not given) | 1 | -23 | -7%
COc1ccc(CCC(C)NCc2cccc(Br)c2)cc1 (stereo not given) | -8 | -68* | 24%
CCCn1nnc(NC(=O)c2ccc(-c3cccc(Cl)c3)o2)n1 | -6 | 11 | 6%
N/C(=N\OC(=O)COc1ccc(Br)cc1Cl)c1ccncc1 | 0 | -22 | 7%
Cc1cc(C)c2nc(NC(=O)c3ccc(OCC4CCCO4)cc3)sc2c1 (stereo not given) | 1 | 9 | -4%
Cc1ccc(-c2c3c(=O)n(C)c(=O)n(C)c3cn2N2CCOCC2)cc1 | 3 | -51* | -15%
COc1ccc(CN2CCNC(=O)C2CC(=O)NCCc2c[nH]c3ccccc23)c(OC)c1 (stereo not given) | 5 | 4 | 10µM*
O=C1NC[C@H](Cc2ccc(O)cc2)N(C[C@H]2CCCN2C[C@H](Cc2ccc(O)cc2)N2C[C@H](Cc3ccc(O)cc3)N(CCc3ccccc3)C(=O)C2=O)C1=O | -2 | -70* | nt
Cc1ccccc1Nc1nnc(SCc2cc(=O)n3ccsc3n2)s1 | 46* | 4 | -35%
O=C(Nc1nc2c(s1)CCCC2)C1CCCN1C(=O)c1cccs1 (stereo not given) | -5 | -53* | 4%
COc1ccccc1NC(=O)C1CCCN(C(=O)Nc2ccc(F)cc2)C1 (stereo not given) | 21 | 8 | 7%
CCSc1nc2sc3c(c2c(=O)[nH]1)CCc1ccccc1-3 | 2 | -11 | -2%
COc1ccccc1C1N(c2ccc(F)cc2)C(=O)C2CCCN21 (stereo not given) | 0 | -1 | 11%
SMILES | DRD3 agonist | DRD3 antagonist | a7 integrin act
COc1ccc(N2CC(NC(=O)c3ccc(S(=O)(=O)N4CCOCC4)cc3)CC2=O)cc1OC (stereo not given) | 1 | nt | nt
N#C/C(=N\Nc1ccccc1Cl)C(=O)c1ccccc1 | 3 | 1 | 31%
COc1cc(C2Nc3cc(C)c(C)cc3NC3=C2C(=O)CC(C)(C)C3)ccc1OC(C)=O (stereo not given) | -9 | 9 | 1%
CCN(C[C@H]1N[C@@](CC)(C(=O)OC)[C@H]2C(=O)N(Cc3ccccc3)C(=O)[C@@H]12)S(=O)(=O)c1ccc(-c2ccccc2)cc1 | -5 | ? | 35%
Cc1ccc(-n2c(CCc3nc4ccccc4[nH]3)n[nH]c2=S)cc1 | -19 | -51* | 18%
Cc1nnsc1S(=O)c1ccc(Cl)cc1 (stereo not given) | 6 | 0 | -50%
CCOc1ccc(C(=O)NCCNC(=O)c2ccc(OCC)cc2)cc1 | 4 | 11 | -26%
CC1CC(C)CN(CCCSc2ccccc2)C1 (stereo not given) | -10 | -51* | -9%
O=C(NC1CCCC1)C1c2ccccc2OCC(=O)N1Cc1ccccn1 (stereo not given) | -16 | -58* | nt
CCOC(=O)CC(NC(=O)CCc1c(C)nc2c(-c3ccccc3)c(C)nn2c1C)c1ccc(C)cc1 (stereo not given) | 6 | nt | nt
O=C(c1ccccc1Br)N1CCN(c2ccccn2)CC1 | 33* | -11 | 0%
CCOC(=O)CN1C(=O)N2C[C@H]3CON(C)[C@H]3C[C@H]2c2ccccc21 | -2 | -24 | nt
O=C(CCCCCCCC(=O)c1ccccc1)c1ccccc1 | -8 | -10 | 4%
CNS(=O)(=O)c1cccc(C(=O)OCC(=O)c2cc(C)n(-c3ccc4c(c3)OCO4)c2C)c1 | -11 | 33 | -19%
COc1ccccc1CC(=O)NN1C(=O)NC2(CCC(C)CC2)C1=O (stereo not given) | 8 | 27 | 11%
S=c1[nH]nc(-c2ccco2)n1-c1ccccc1Cl | -13 | -29 | -17%
O=C(NCCN1CCCC1)c1cccc(Cl)c1 | -22 | ? | 3%
Cc1nc(N2CCN(Cc3ccc4c(c3)OCO4)CC2)c2cc(-c3ccccc3)sc2n1 | -25 | 5 | -13%
Cc1c(/C=N/Nc2ccc(F)cc2)c(O)n(C)c(=O)c1C#N | -3 | -5 | 7.1µM*
O=C(COC(=O)CNC(=O)c1ccccc1F)Nc1ccc2c(c1)OCO2 | 9 | -1 | -13%
O=C(CSc1oc(-c2ccccc2)nc1S(=O)(=O)c1ccc(Br)cc1)c1ccccc1 | -4 | nt | nt
COc1ccc(Cn2c(=O)c3[nH]cnc3n(-c3ccccc3C)c2=O)cc1 | 24 | 5 | -13%
Cc1cc2c(C)nc(N/N=C/c3ccc(F)cc3)nc2o1 | 3 | -56* | 18%
CC(=O)c1c(C)[nH]c(C(=O)OCC(=O)C(C)(C)C)c1C | 1 | 3 | -1%
O=C(Cc1ccccc1)NCC(=O)OC(c1ccccc1)c1ccccc1 | -8 | -1 | 3%
SMILES | DRD3 agonist | DRD3 antagonist | a7 integrin act
O=C(CCN1CCCC1)Nc1ccc(Br)cc1 | -3 | -2 | 21%
CC(C)CC(COCc1ccc(C(F)(F)F)cc1)N1CCN(C(=O)c2ccc(C(F)(F)F)cc2)CCC1=O (stereo not given) | 5 | 17 | -10%
CCOC(=O)C1=C(C)NC2=C(C(=O)CC(c3cccs3)C2)C1c1cccs1 (stereo not given) | -7 | -82* | -47%
CC(=O)NC(C)C(=O)OCC(=O)c1ccc(Cl)s1 (stereo not given) | -1 | 16 | -26%
Cc1ccc(CN2C(=O)CCC2(C)C(=O)NCc2cccnc2)cc1 (stereo not given) | 11 | 21 | -19%
CN1C(=O)C(C)(C)c2cc(S(=O)(=O)NCC3CCC(C(=O)NC4CCCCC4)CC3)ccc21 (stereo not given) | 2 | 27 | -57%
COc1ccc(Nc2nc(N3CCCCC3)nc(N3CCCCC3)n2)c(OC)c1 | -16 | 27 | 5%
CC(=O)c1c(O)c2ccccc2n(C2CCCCC2)c1=O | 15 | 3 | ?
COc1ccc([C@@H]2[C@@H]3C(=O)N(C(C)(C)C)C(=O)[C@@H]3[C@]3(Cc4ccccc4)C(=O)N(c4ccc(Br)cc4)C(=O)N23)cc1 | -3 | -25 | -35%
O=C(CCC1CCN(C(=O)c2ccco2)CC1)NCc1ccc(F)cc1 | -6 | -4 | 4%
CC(=O)c1cccc(NC(=O)N2C3CCC2CC(O)(c2cccnc2)C3)c1 (stereo not given) | 1 | -15 | 17%
C/C(=N\NC(=O)c1ccco1)c1cc2ccccc2o1 | 10 | -4 | 3%
CC(=O)N1CCc2cc(C(=O)CN3CCN(c4cccc(Cl)c4)CC3)ccc21 | -8 | -50* | 4%
